Assay [1] addresses Lysosomal acid glucosylceramidase (Homo sapiens) (UniProt P04062). Description: Glucocerebrosidase-p2 (AID 348; in the data active = potency below about 10 µM; note: potency is the fitted concentration of half-maximal effect). The conditions noted are these: purified GBA, blue fluorogenic substrate, 40 min. Put shortly:
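Compounds titrated from 0.6 nM upwards against 0.2 nM enzyme in pH 5.9 citric acid/KH2PO4, taurocholate, tween-20; blue fluorogenic substrate 80 uM, 40 min room temperature, stopped and read Ex 365/Em 440 for AC50.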

The nature of assay [2]: AP1 Signaling Pathway (AID 357). Note: % is set by controls: 0 for no effect and ±100 for the full control effect. The conditions noted are these: ME-180 AP-1-bla reporter, EGF-induced, beta-lactamase ratio, 5 h; at 7.69 µM (top of the series) unless noted. In outline: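 Cells are seeded overnight, exposed to compound titrations and an EC50 level of EGF for 5 hours at 37 °C, then loaded with CCF4 dye for 2.5 hours. Beta-lactamase activity under the AP-1 element is read as a blue/green ratio.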

Assay [3] addresses Cytochrome P450 1A2 (Homo sapiens) (UniProt P05177). Description: p450-cyp1a2 (AID 410; calls by dose curve; note: potency is the fitted concentration of half-maximal effect;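 for activity change, negative = inhibition: -100% = full effect of reference inhibitor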). The conditions noted are these: recombinant CYP1A2, luciferin-ME demethylation, luminescence; series mostly up to 57 µM. Put shortly:
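20nM CYP1A2 with 100uM Luciferin-ME (at Km) in 100mM KPO4; compound preincubated 10 min, NADPH regeneration added, 60 min at room temperature. Luciferin quantified by luminescence after detection reagent; normalized to 57 uM furafylline.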

A short description of assay [4]: Stat Signaling Pathway (AID 446).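 Note: ME-180 cervical cancer cells given 40 pM IL-6 alongside compound; SIE-controlled beta-lactamase reporter measured as 460/530 nm FRET emission ratio; % is set by controls: 0 for no effect and ±100 for the full control effect.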 The conditions noted are these: ME-180 SIE beta-lactamase reporter, IL-6 stimulated, 5 h; at 7.69 µM (top of the series) unless noted. Put shortly: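 ME-180 SIE-bla cells; overnight plating; cpd + IL-6 40 pM, 5 h, 37 C; LiveBLAzer 2.5 h RT; 460/530 nm emission ratio. Normalized to 300 pM IL-6 and 125 nM JAK inhibitor controls.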

Assay [5] concerns the target Glucocorticoid receptor (Homo sapiens) (UniProt P04150). Description: GR-EFC Redistribution (AID 451; calls by dose curve; note: potency is the fitted concentration of half-maximal effect). The conditions noted are these: CHO-K1 GR-EFC translocation, beta-gal luminescence, 2 h. Put shortly: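 CHO-K1 cells stably expressing nuclear-localized β-gal enzyme acceptor and GR fused C-terminally to the enzyme donor fragment; ligand-driven nuclear translocation restores β-gal by complementation. Compounds titrated up to 46 uM final, 2 h at 37 °C; luminescence read.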

In assay [6] the target is Mitogen-activated protein kinase 10 (Mus musculus) (UniProt Q61831). Description: JNK3 AlphaScreen Assay (AID 530).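 Note: kinase came from lysate of stimulated human HepG2 cells; signal reports phosphorylation of biotinylated GST-cJun 1-79 at Ser73 with 10 µM ATP; % is set by controls: 0 for no effect and ±100 for the full control effect.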 The conditions noted are these: JNK3 lysate, c-Jun phosphorylation; series mostly up to 57.1 µM. In outline: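 Inhibitors reduce antibody binding to phosphorylated biotin-cJun, lowering AlphaScreen luminescence. Lysates from HepG2 cells pre-activated by IL-1beta plus TNF-alpha supplied JNK3; compounds were titrated.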
Background: Bead proximity is the source of the signal in Alpha formats.

Assay [7] addresses 3',5'-cyclic-AMP phosphodiesterase 4B (Homo sapiens) (UniProt Q07343). As to the kind of experiment: qHTS Assay for Inhibitors of PDE-IV (AID 607; active = well fitted activation curve with a large enough effect in the main read-out, with a control signal flat, not every such curve was filed as active; note: % of control where 0% means no effect). The conditions noted are these: HEK293 ACTOne CNG channel cells, membrane potential fluorescence; series mostly up to 22.9 µM. Put shortly: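 ACTOne HEK293 cells carry a modified cAMP-gated CNG channel and express endogenous PDE4; plated 1000 cells/well, compounds up to 22.9 uM final. Membrane-potential dye fluorescence (ex 535/em 590) was read; parental cells received 10 uM forskolin + 100 uM RO 20-1724.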
(In general: In qHTS, concentration-response curves come from the screen itself.)

Assay [8] is described as follows: Primary qHTS for small molecule stabilizers of the endoplasmic reticulum resident proteome: Secreted ER Calcium Modulated Protein (SERCaMP) assay (AID 1508630; active = well fitted curve in the direction sought with a large enough effect; an effect the other way counts as inactive or inconclusive; note: % is set by controls: 0 for no effect and ±100 for the full control effect). The conditions noted are these: SH-SY5Y GLuc-SERCaMP (Gaussia luciferase released on ER calcium loss) secretion, thapsigargin, luminescence; series mostly up to 38.4 µM. In outline:
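GLuc-SERCaMP-expressing SH-SY5Y cells, pretreated 16 h with compound, are challenged with thapsigargin to empty ER calcium stores; after 4 h, coelenterazine is added directly to the medium and luminescence is imaged.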

A short description of assay [9]: NFAT Signaling Pathway (AID 444). The conditions noted are these: Jurkat NFAT-bla M1, carbachol, beta-lactamase ratio, 5 h; at 7.69 µM (top of the series) unless noted. In outline:
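Jurkat cells carrying an NFAT-driven β-lactamase reporter and co-transfected muscarinic M1 receptor were treated with compound plus carbachol (1 uM final, an EC50 level) for 5 h at 37 °C. CCF4 loading followed for 1 h at RT; 460/530 nm ratio gave %activity.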

Assay [10] deals with Glucocorticoid receptor (Homo sapiens) (UniProt P04150). Description: GR-GFP Redistribution (AID 450;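 active = compounds whose dose series gives a full or clear partial fitted curve of increased nuclear translocation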; note: potency is the fitted concentration of half-maximal effect). The conditions noted are these: U2OS GR-GFP nuclear translocation, laser cytometry, 2 h.
Assay [11] addresses Cytochrome P450 3A4 (Homo sapiens) (UniProt P08684). Description: qHTS Assay for Activators of Cytochrome P450 3A4 (AID 885; active = well fitted curve in the direction sought with a large enough effect; an effect the other way counts as inactive or inconclusive; note: nearly all actives have a fitted effect of over 65% in size). The conditions noted are these: recombinant CYP3A4, Luciferin-PPXE luminescence, 60 min; series mostly up to 57.1 µM. Put shortly: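 20nM CYP3A4 + 25uM Luciferin-PPXE (=KM), 200mM KPO4; cpd 10 min RT; NADPH regen, 60 min RT; stop w/ detection buffer, 20 min; luminescence. Normalized to 57 uM ketoconazole.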

Assay [12] in a line: qHTS Assay for Identification of Small Molecule Agonists for Hypoxia Response Element Signaling Pathway (AID 914; active = well fitted activation curve with a large enough effect in the signal ratio, with a control signal flat, not every such curve was filed as active; the % refers to the signal ratio; note: potency is the fitted concentration of half-maximal effect). The conditions noted are these: ME-180 (cervical carcinoma) HRE-bla reporter, beta-lactamase ratio, CoCl2, 17 h; activation: hits give high values. Put shortly: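 HRE-bla ME-180 cells with beta-lactamase reporter under hypoxia response element, compounds with EC50 CoCl2 for 17 hours at 37 C. CCF4 substrate, 460nm/530nm emission ratio gave %Activity; AC50 from titration series.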

Assay [13] has as its target Cytochrome P450 2C9 (Homo sapiens) (UniProt P11712). Description: qHTS Assay for Inhibitors and Substrates of Cytochrome P450 2C9 (AID 883; active = well fitted curve in the direction sought with a large enough effect; an effect the other way counts as inactive or inconclusive; note: potency is the fitted concentration of half-maximal effect; nearly all actives have a fitted effect of over 60% in size). The conditions noted are these: recombinant CYP2C9, luciferin-H luminescence, 60 min; series mostly up to 57.1 µM. In outline:
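CYP2C9 deoxyluciferin hydroxylation, 37C, 60 min with NADPH regeneration; 10nM enzyme, 100uM Luciferin-H (KM). Glo detection reagent stopped reaction; luminescence normalized to sulphaphenazole (57uM) full inhibition.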

Assay [14] concerns the target Cytochrome P450 2C19 (Homo sapiens) (UniProt P33261). Description: qHTS Assay for Inhibitors and Substrates of Cytochrome P450 2C19 (AID 899; active = well fitted curve in the direction sought with a large enough effect; an effect the other way counts as inactive or inconclusive; note: potency is the fitted concentration of half-maximal effect; nearly all actives have a fitted effect of over 60% in size). The conditions noted are these: recombinant CYP2C19, luciferin-H EGE luminescence; series mostly up to 57.1 µM. Put shortly:
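In 50mM KPO4, the reaction held 5nM enzyme and KM-level (10uM) Luciferin-H EGE; it ran 60 min at 37C after NADPH regeneration and a 10 min compound preincubation. Luminescence values were scaled to 57uM ketoconazole as complete inhibition.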

Assay [15] addresses Cytochrome P450 2D6 (Homo sapiens) (UniProt P10635). Description: qHTS Assay for Inhibitors and Substrates of Cytochrome P450 2D6 (AID 891; active = well fitted curve in the direction sought with a large enough effect; an effect the other way counts as inactive or inconclusive; note: potency is the fitted concentration of half-maximal effect; nearly all actives have a fitted effect of over 60% in size). The conditions noted are these: recombinant CYP2D6, luciferin-ME EGE luminescence; series mostly up to 57.1 µM. In outline: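 Human CYP2D6 (5 nM) with 30 uM Luciferin-ME EGE (at Km) in 100 mM KPO4, compound preincubated 10 min, then NADPH regeneration system for 60 min at room temperature. Luciferin read by luminescence; normalized to 1.43 uM quinidine.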

The target of assay [16] is Cytochrome P450 3A4 (Homo sapiens) (UniProt P08684). Description: qHTS Assay for Inhibitors and Substrates of Cytochrome P450 3A4 (AID 884; active = well fitted curve in the direction sought with a large enough effect; an effect the other way counts as inactive or inconclusive; note: potency is the fitted concentration of half-maximal effect; nearly all actives have a fitted effect of over 50% in size). The conditions noted are these: recombinant CYP3A4, Luciferin-PPXE luminescence; series mostly up to 57.1 µM. Put shortly: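 20 nM human CYP3A4 with 25 uM Luciferin-PPXE (at KM) in 200 mM KPO4, preincubated 10 min with compound; NADPH regeneration started a 60 min RT reaction. Luciferin detected by luminescence, normalized to 57 uM ketoconazole as full inhibition.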

This is an account of results in PubChem BioAssay (NCATS).

Values without a mark were called inactive. Results filed as inconclusive are left out. The source made the active and inactive calls. Unless noted, calls come from the whole dose curve; as a rule, active = well fitted curve in either direction with a large enough effect (not every such curve was filed as active); inconclusive = small, poorly fitted or top-dose-only effect, or another doubt; inactive = flat fitted curve, though single readings scatter.

Sequence of Glucocorticoid receptor (Homo sapiens) (P04150 whole entry, looked up, the tested form may be a part): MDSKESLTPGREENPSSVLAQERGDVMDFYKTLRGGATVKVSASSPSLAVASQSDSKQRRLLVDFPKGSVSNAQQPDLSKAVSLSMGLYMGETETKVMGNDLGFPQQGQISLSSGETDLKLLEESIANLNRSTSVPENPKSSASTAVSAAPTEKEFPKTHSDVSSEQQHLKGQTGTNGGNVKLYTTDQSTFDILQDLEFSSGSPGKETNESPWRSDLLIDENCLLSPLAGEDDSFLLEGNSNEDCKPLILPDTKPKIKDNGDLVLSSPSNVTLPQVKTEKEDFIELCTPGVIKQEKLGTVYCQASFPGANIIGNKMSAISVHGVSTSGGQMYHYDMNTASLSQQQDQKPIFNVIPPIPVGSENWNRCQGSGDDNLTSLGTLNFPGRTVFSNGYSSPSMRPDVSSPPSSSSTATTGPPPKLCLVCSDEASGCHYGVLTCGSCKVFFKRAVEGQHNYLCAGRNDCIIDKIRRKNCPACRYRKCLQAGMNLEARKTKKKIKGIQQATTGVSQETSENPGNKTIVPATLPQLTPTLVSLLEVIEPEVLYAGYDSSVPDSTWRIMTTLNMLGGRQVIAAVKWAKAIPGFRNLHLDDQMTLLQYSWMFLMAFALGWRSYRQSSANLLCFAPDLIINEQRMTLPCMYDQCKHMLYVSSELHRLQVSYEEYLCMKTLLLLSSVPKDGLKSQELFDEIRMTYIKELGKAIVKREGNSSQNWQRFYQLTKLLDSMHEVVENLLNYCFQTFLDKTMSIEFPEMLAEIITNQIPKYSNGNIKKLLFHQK
Sequence of Lysosomal acid glucosylceramidase (Homo sapiens) (P04062 whole entry, looked up): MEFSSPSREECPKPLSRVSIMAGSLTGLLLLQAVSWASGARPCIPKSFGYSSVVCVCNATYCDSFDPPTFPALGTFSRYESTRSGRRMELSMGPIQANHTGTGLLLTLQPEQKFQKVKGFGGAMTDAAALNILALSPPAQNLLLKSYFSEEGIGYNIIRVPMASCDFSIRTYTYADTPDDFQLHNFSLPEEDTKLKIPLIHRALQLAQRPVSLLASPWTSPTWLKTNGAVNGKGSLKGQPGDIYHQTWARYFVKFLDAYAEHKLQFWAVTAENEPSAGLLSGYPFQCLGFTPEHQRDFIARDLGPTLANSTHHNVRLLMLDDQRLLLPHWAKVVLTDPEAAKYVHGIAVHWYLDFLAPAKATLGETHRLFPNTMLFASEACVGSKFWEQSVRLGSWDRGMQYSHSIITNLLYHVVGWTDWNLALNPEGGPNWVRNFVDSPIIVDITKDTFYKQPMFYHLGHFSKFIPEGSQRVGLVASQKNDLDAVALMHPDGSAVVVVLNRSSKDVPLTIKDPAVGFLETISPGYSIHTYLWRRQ
Sequence of 3',5'-cyclic-AMP phosphodiesterase 4B (Homo sapiens) (Q07343 whole entry, looked up): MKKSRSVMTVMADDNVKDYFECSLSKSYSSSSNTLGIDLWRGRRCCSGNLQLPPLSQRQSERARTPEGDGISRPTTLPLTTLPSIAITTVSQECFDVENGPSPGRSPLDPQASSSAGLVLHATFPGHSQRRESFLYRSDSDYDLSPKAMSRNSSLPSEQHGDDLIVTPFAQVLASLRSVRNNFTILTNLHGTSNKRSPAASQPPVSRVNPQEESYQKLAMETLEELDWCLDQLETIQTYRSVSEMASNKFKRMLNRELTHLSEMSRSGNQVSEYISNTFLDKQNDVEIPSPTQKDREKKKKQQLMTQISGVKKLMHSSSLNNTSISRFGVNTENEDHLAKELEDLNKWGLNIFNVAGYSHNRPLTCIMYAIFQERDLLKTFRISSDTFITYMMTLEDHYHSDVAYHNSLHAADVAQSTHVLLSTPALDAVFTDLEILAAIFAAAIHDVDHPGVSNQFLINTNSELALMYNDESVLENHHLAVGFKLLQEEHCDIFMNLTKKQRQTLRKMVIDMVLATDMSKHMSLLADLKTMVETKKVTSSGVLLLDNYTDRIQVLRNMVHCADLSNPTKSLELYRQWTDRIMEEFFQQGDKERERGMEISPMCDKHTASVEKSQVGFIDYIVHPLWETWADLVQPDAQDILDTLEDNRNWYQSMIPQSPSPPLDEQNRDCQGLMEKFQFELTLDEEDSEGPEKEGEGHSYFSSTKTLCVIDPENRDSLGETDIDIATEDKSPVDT
Sequence of Cytochrome P450 3A4 (Homo sapiens) (P08684 whole entry, looked up): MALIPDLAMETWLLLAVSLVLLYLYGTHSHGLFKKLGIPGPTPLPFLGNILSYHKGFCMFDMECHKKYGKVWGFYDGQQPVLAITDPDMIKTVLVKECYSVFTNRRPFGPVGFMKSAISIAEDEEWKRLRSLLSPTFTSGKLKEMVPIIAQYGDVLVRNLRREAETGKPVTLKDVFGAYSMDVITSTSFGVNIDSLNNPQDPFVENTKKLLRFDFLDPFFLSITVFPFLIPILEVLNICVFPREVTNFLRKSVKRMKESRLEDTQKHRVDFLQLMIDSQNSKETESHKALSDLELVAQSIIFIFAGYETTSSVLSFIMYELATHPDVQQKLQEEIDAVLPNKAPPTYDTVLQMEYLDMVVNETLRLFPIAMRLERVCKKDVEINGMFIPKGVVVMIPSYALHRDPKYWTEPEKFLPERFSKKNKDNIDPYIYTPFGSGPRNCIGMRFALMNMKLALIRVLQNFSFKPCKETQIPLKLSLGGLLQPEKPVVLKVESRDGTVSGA
Sequence of Cytochrome P450 1A2 (Homo sapiens) (P05177 whole entry, looked up): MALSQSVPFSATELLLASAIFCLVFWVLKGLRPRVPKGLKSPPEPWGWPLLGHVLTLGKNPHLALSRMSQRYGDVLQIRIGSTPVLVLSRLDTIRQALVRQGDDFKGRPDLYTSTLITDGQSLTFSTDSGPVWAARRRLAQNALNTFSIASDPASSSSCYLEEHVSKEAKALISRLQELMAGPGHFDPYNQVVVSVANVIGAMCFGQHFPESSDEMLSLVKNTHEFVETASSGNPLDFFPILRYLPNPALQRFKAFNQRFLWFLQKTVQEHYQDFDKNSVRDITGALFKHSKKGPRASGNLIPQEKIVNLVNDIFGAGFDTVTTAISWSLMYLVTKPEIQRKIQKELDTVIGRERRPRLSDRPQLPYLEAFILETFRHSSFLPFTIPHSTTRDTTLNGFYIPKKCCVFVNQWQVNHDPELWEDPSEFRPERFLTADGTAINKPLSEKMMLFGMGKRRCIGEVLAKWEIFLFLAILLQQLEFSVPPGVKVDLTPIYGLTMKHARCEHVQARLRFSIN
Sequence of Cytochrome P450 2C9 (Homo sapiens) (P11712 whole entry, looked up): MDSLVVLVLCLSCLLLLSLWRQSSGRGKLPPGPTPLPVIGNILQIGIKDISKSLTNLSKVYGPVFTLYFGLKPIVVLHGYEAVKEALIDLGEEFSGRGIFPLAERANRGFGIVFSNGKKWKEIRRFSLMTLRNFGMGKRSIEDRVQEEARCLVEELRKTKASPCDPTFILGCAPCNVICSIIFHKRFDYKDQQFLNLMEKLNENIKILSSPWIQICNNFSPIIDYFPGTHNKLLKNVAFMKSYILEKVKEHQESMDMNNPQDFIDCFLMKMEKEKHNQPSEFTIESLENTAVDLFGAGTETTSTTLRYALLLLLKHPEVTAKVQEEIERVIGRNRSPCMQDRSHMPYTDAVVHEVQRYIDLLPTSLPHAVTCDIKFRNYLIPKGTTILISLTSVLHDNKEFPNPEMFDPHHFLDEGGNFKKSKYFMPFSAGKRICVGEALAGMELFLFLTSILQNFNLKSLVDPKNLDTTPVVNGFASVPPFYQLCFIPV
Sequence of Cytochrome P450 2C19 (Homo sapiens) (P33261 whole entry, looked up): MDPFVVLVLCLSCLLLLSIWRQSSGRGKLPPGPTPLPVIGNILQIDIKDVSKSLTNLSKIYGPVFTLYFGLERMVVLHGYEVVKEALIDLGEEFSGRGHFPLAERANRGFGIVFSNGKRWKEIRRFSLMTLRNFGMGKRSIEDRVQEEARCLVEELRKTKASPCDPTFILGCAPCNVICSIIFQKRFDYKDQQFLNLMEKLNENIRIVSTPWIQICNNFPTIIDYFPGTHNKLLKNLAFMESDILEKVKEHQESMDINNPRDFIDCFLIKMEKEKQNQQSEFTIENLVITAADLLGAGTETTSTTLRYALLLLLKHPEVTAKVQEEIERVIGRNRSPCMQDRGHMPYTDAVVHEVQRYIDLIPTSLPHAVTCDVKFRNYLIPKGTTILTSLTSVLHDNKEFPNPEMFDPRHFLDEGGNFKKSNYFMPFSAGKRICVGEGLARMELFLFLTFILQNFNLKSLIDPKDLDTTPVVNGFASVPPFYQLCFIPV
Sequence of Cytochrome P450 2D6 (Homo sapiens) (P10635 whole entry, looked up): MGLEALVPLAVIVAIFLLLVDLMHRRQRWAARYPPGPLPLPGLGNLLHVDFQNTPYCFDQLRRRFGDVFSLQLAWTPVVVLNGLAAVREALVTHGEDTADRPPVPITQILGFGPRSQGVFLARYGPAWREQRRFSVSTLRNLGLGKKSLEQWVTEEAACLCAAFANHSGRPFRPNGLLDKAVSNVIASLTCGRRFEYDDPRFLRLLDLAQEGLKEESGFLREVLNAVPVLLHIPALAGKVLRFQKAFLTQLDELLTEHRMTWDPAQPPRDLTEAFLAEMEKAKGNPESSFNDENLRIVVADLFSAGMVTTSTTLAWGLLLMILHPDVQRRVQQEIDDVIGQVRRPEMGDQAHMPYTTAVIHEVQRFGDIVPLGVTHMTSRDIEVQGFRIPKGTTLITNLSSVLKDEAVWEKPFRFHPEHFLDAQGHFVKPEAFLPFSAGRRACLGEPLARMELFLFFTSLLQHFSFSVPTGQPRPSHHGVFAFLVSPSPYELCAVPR

As for `Cn1cccc1C(=O)N1CCC2(CC1)CCN(c1ccccn1)CC2`, the Potency in assay [1] was > 11.4 µM; in assay [3], 15.8 µM (active); in assay [5], > 46 µM. Moreover, the activity change, negative = inhibition in [2] was -0.389%. Besides, the activity, negative = inhibition in assay [4] was -4.58%. Further, the Potency entry in [6] and in [7] was “inactive” throughout. The outcome in assay [8] was inactive.

Consider `Cn1cc(-c2nc3cnc(Oc4ccccc4)nc3n(CCC#N)c2=O)c2ccccc21`, for which the Potency in assay [1] was > 11.4 µM; in assay [3] it was 3.16 µM (active); in [10], > 9.22 µM; in assay [5], > 46 µM; in assay [12], 3.16 µM (active). Besides, the activity change, negative = inhibition in assay [2] is 5.74%; in assay [9], 7.14%. Besides, the Potency entry in assay [6], in assay [7] and in [11] was “inactive” throughout. The result in assay [8] was inactive.

In the case of `COC(=O)N1CCC2(CC1)CCN(c1ccncc1)CC2`, the Potency in assay [1] is > 11.4 µM; in assay [5], > 46 µM. In addition, the activity change, negative = inhibition in assay [2] was 6.46%. In addition, the Potency entry in assay [3], in assay [6] and in assay [7] was “inactive” in each case. Besides, the activity, negative = inhibition in assay [4] was 20.2%. Besides, the result in assay [8] was inactive.

As for `O=c1c(-c2cccc(Cl)c2)nc2cncnc2n1Cc1ccccc1Cl`, the Potency in assay [1] was > 11.4 µM; in [3], 2 µM (active); in assay [10], > 9.22 µM; in assay [5] it was > 46 µM; in assay [13], 3.98 µM (active); in assay [14] it was 5.01 µM (active). For the same compound, in assay [2], the activity change, negative = inhibition is 15.6%. Further, in assay [4], the activity, negative = inhibition was -2.1%. For the same compound, the Potency entry in [6] and in [11] was “inactive” each time. For the same compound, the result in assay [8] was inactive.

For the compound `O=C(c1cccc(F)c1)N1CCC2(CCCN(Cc3ccncc3)C2)CC1`, the Potency in assay [1] was > 11.4 µM; in [3], 15.8 µM (active); in [5] it was > 46 µM; in assay [13], 0.631 µM (active); in assay [15] it was 7.94 µM (active). The activity change, negative = inhibition in [2] was -4.41%. Also, in [4], the activity, negative = inhibition is -4.85%. In addition, the Potency entry in [6], in assay [7] and in assay [11] was “inactive” in each case. For the same compound, the result in assay [8] was inactive.

Turning to `COCCn1c(=O)c(-c2cn(C)c3ccccc23)nc2cnc(Oc3ccccc3)nc21`, the Potency in assay [1] was > 11.4 µM; in assay [3], 10 µM (active); in [10] it was > 9.22 µM; in [5] it was > 46 µM; in assay [16] it was 3.16 µM (active); in assay [12] it was 3.16 µM (active). For the same compound, the activity change, negative = inhibition in assay [2] is 26.2%; in [9], 19.4%. Besides, the Potency result in assay [7] and in assay [11] was “inactive” in each case. The outcome in assay [8] was inactive.

Turning to `CC(C)NC(=O)N1CC[C@@]2(CCCN(C(=O)c3cccc(F)c3)C2)C1`, the results for the Potency in assay [1] and in assay [5] were > 11.4 µM and > 46 µM, respectively. Moreover, the figures for the activity change, negative = inhibition in [2] and in assay [9] were -5.48% and 10.1%, respectively. The Potency result in assay [3], in assay [6] and in assay [7] was “inactive” in each case. Further, the outcome in [8] was inactive.
